Several values for one entry are separate records, joined by “and”; a condition that tells them apart may be missing. Identical values can stand only once. Results filed as inconclusive are left out. Where a call stands in place of a potency, no number is given. A structure can be active in one record and inactive in another. Activity calls are given as the source filed them. Unless noted, the call rests on the fitted dose curve; in most records, active means well fitted curve in the direction sought with a large enough effect; inconclusive means small, poorly fitted or top-dose-only effect, or another doubt; inactive means no such curve, though single readings can be large; an effect the other way counts as inactive or inconclusive.
What was measured:
[1] = Cell Viability - N2a (AID 540); conditions: N2a mouse neuroblastoma cell viability; activity change, negative = cytotoxicity: at 92.2 µM (top of the series);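 further: cells exposed to compound for 40 h at 37 °C; nearly all actives have a fitted effect of over 45% in size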; further: potency means the concentration at half of the fitted maximal effect
In short: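 Cytotoxicity was scored as loss of cellular ATP in N2a cells, a mouse neuroblastoma line. Compounds are applied in a qHTS concentration series for 40 hr at 37 °C.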

[2] = Cell Viability - NIH 3T3 (AID 541); conditions: NIH 3T3 cell viability, qHTS; activity change, negative = cytotoxicity: at 92.2 µM (top of the series); further: nearly all actives have a fitted effect of over 25% in size; further: potency means the concentration at half of the fitted maximal effect
In short: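 Cells seeded at 1000/well, rested 5 hr at 37 °C, then dosed and incubated 40 hr at 37 °C. CellTiter-Glo added, 20 min room temperature, luminescence read. AC50 by Hill fit.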

[3] = Cell Viability - HUV-EC-C (AID 542); further: nearly all actives have a fitted effect of over 35% in size; further: potency means the concentration at half of the fitted maximal effect
In short: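 Cells were seeded at 1000 per well and incubated 5 hr at 37 °C before compound addition. After 40 hr at 37 °C, CellTiter-Glo reagent was added for 20 min and luminescence read. AC50 values came from Hill-equation modelling.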

[4] = Cell Viability - H-4-II-E (AID 543); further: nearly all actives have a fitted effect of over 35% in size; further: potency means the concentration at half of the fitted maximal effect
In short: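 Cells seeded at 1500 per well and rested 5 hr; compounds added; 40 hr incubation at 37 °C; CellTiter-Glo added, 20 min at room temperature; luminescence read. Hill-equation fits gave AC50.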

[5] = Cell Viability - SH-SY5Y (AID 544); conditions: SH-SY5Y neuroblastoma cell viability; viability change, negative = cytotoxic: at 92.2 µM (top of the series); further: nearly all actives have a fitted effect of over 55% in size; further: potency means the concentration at half of the fitted maximal effect
In short: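 Cells were plated at 1500 per well and allowed 5 hr at 37 °C. Compounds were added across a concentration range and incubated 40 hr at 37 °C. CellTiter-Glo was added for 20 min at room temperature before luminescence reading.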

[6] = Cell Viability - Renal Proximal Tubule (AID 545); conditions: renal proximal tubule cells viability; activity change, negative = cytotoxicity: at 91.7 µM (top of the series) unless noted; further: nearly all actives have a fitted effect of over 40% in size; further: potency means the concentration at half of the fitted maximal effect
In short: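 In this qHTS format, normal rat kidney-derived proximal tubule cells in complete culture medium receive compound titrations, then sit 40 hours at 37 °C before luciferase-based ATP quantitation; potency is reported as AC50 from concentration-response curves.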

[7] = Cellular Toxicity (caspase-3) HUV-EC-C (AID 656)
In short: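 Concentration-dependent caspase 3/7 induction was assessed in HUV-EC-C cells exposed for 16 hours. Data scaled between DMSO and tamoxifen (100 uM) controls.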

[8] = Cellular Toxicity (caspase-3) MRC-5 (AID 659)
In short: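 Apoptosis readout in MRC-5 cells: luciferase light generated after caspase 3/7 cleaves a peptide-aminoluciferin substrate, measured post 16 hr compound incubation at 37 °C.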

[9] = Cellular Toxicity (caspase-3) Mesangial (AID 660); conditions: Potency: caspase-3 activation;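 further: combined caspase 3 and 7 activity read by Caspase-Glo luminescence; cells exposed to compound for 16 h before the caspase read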
In short: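 Seed cells derived from normal human renal glomeruli, incubate 5 h, add compounds across concentrations and incubate 16 h at 37 °C. Caspase 3/7 activation is then quantified by luciferase light, with AC50 derived by Hill modeling.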

[10] = Cellular Toxicity (caspase-3) Hek293 (AID 664); conditions: HEK293 caspase-3 activation, DMSO = 0%, 100 µM tamoxifen = 100%; at 92.2 µM (top of the series);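 further: cells exposed to compound for 16 h at 37 °C before readout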
In short: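 qHTS, HEK293 (human embryonic kidney), 16 h cpd exposure in complete medium. Caspase-3/7 activation = luminescence increase; normalized to DMSO/100 uM tamoxifen; Hill-fit AC50.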

[11] = Cellular Toxicity (caspase-3) NIH 3T3 (AID 666);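 further: caspase signal read after 16 h compound exposure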
In short: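 Cells were plated at 1000 per well and incubated 5 hr at 37°C, then compound was added for 16 hr. Caspase-Glo 3/7 reagent followed for 20 min at room temperature before luminescence was read.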

[12] = Cell Viability - LYMP1-003 - Assay at 24 hr (AID 963); further: potency means the concentration at half of the fitted maximal effect
In short: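 Cytotoxicity is scored as a concentration-dependent fall in ATP-linked luciferase signal in human lymphoblastoid LYMP1-003 cells treated 24 hr at 37 C in complete culture medium.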

[13] = Cell Viability - LYMP2-003 (AID 965);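 further: cells exposed to compounds for 24 h before reading; nearly all actives have a fitted effect of over 50% in size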; further: potency means the concentration at half of the fitted maximal effect
In short: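 qHTS, human lymphoblastoid line, 2500 cells/well, complete medium. 24 h drug, 37 C. ATP-based luminescent readout; Hill-fit AC50.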

[14] = Cell Viability - LYMP2-015 (AID 971);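 further: cells exposed to compound for 24 h; nearly all actives have a fitted effect of over 55% in size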; further: potency means the concentration at half of the fitted maximal effect
In short: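 Cells are seeded at 2500 per well and incubated 5 hr at 37 C. Compounds are added across a concentration series for 24 hr at 37 C. CellTiter-Glo is added, and luminescence is read after 30 min at room temperature.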

[15] = Cell Viability - LYMP2-016 (AID 984);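 further: cells exposed to compound for 24 hours at 37 °C; nearly all actives have a fitted effect of over 55% in size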; further: potency means the concentration at half of the fitted maximal effect
In short: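 Concentration-dependent ATP depletion measured in LYMP2-016 lymphoblastoid cells, 24 h, 37 C; luciferase-based luminescent detection; Hill-equation AC50.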

[16] = Cell Viability - LYMP2-018 (AID 985);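 further: compound exposure lasted 24 hr at 37 °C; nearly all actives have a fitted effect of over 50% in size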; further: potency means the concentration at half of the fitted maximal effect
In short: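 Seed 2500 lymphoblastoid cells per well, incubate 5 hr at 37 C, add compound and incubate 24 hr at 37 C, add CellTiter-Glo, wait 30 min at room temperature, then read luminescence.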

[17] = target: Peroxisome proliferator-activated receptor alpha (Homo sapiens) (UniProt Q07869); test: qHTS assay for small molecule agonists of the peroxisome proliferator-activated receptor alpha (PPARalpha) signaling pathway (AID 651778); conditions: PathHunter PPARalpha complementation, chemiluminescence, 6 h; max response: stronger effect = higher value
Peroxisome proliferator-activated receptor alpha (Homo sapiens), sequence (Q07869 whole entry, looked up): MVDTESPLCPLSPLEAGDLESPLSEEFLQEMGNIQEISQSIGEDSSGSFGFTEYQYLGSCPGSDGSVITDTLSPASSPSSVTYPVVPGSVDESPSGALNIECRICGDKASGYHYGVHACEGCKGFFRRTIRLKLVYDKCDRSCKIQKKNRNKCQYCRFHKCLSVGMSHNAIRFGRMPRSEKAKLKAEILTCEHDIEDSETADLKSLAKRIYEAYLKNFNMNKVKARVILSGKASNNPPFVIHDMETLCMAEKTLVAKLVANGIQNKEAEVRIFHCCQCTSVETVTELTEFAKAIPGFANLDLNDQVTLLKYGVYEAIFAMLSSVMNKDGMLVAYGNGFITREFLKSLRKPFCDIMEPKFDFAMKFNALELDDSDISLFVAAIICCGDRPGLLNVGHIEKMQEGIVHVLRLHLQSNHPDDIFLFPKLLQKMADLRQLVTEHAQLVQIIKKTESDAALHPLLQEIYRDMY
In short: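 Cells plated at 2,000/well and held overnight at 37 C, 5% CO2, then compound added by pin tool for 6 hr; after PathHunter detection reagent and 60 min at room temperature, chemiluminescence from enzyme complementation was read.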

[18] = qHTS assay for cell viability of the p53RE-bla HCT-116 cell line (AID 743292); further: nearly all actives have a fitted effect of over 55% in size; further: potency means the concentration at half of the fitted maximal effect
In short: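 ATP-based luminescent viability (CellTiter-Glo, 30 min RT) after 16 h compound treatment at 37 C of p53RE-bla HCT-116 cells, seeded at 4,000 cells/well and rested 5 h before dosing.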

[19] = target: Tumor necrosis factor (Homo sapiens) (UniProt P01375); test: qHTS assay to identify small molecules that stimulate Tumor Necrosis Factor-alpha (TNF-alpha) secretion (AID 651757; active means well fitted curve in the direction sought with a large enough effect in the signal ratio; the % refers to the signal ratio)
Tumor necrosis factor (Homo sapiens), sequence (P01375 whole entry, looked up): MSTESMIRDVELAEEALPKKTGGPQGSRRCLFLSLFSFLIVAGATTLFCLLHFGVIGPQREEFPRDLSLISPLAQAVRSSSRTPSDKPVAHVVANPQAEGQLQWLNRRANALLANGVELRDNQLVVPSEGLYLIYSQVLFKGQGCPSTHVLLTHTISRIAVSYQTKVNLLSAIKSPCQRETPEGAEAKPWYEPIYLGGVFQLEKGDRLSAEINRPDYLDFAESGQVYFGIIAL
In short: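 Human monocytic THP-1 cells are plated, treated with compound and held at 37 C for 17 hrs. Labeled anti-TNF-alpha antibody mixture is then added; after 3 hr at room temperature, TR-FRET signal reports secreted TNF-alpha.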

CN(C)c1ccc(N=O)cc1
Potency [1]: 31.6 µM (active) | Potency [2]: 12.6 µM (active) | Potency [3]: inactive | Potency [4]: 6.31 µM (active) | Potency [5]: 1.26 µM (active) | Potency [6]: 15.8 µM (active) | outcome [7]: inactive | outcome [8]: inactive | Potency [9]: inactive | caspase-3 activation [10]: 9.09% (inactive) | outcome [11]: inactive | Potency [12]: 7.94 µM (active) | Potency [13]: 1.26 µM (active) | Potency [14]: 1 µM (active) | Potency [15]: 1.58 µM (active) | Potency [16]: 1.26 µM (active) | max response [17]: -3.57% (inactive) | Potency [18]: inactive

[CH3][Hg][Cl]
Potency [1]: 10 µM (active) | Potency [2]: 0.0316 µM (active) | Potency [3]: 15.8 µM (active) | Potency [4]: 5.01 µM (active) | Potency [5]: 2.51 µM (active) | activity change, negative = cytotoxicity [6]: -104% (active) | outcome [7]: inactive | outcome [8]: inactive | caspase-3 activation [10]: -9.46% (inactive) | Potency [12]: 50.1 µM (active) | Potency [13]: 5.01 µM (active) | Potency [14]: 3.16 µM (active) | Potency [15]: 3.98 µM (active) | Potency [16]: 3.16 µM (active) | Potency [19]: inactive | max response [17]: -12.7% (inactive)

OC(c1ccc(Cl)cc1)(c1ccc(Cl)cc1)C(Cl)(Cl)Cl
activity change, negative = cytotoxicity [1]: -118% (active) | Potency [2]: inactive | Potency [3]: inactive | Potency [4]: inactive | Potency [5]: inactive | Potency [6]: inactive | outcome [7]: inactive | outcome [8]: inactive | Potency [9]: inactive | outcome [11]: inactive | Potency [12]: inactive | Potency [13]: inactive | Potency [14]: inactive | Potency [15]: inactive | Potency [16]: inactive | Potency [19]: inactive | max response [17]: -0.474% (inactive) | Potency [18]: 50.1 µM (active)

O=C(O)C1C(C(=O)O)C2(Cl)C(Cl)=C(Cl)C1(Cl)C2(Cl)Cl (centres undefined)
activity change, negative = cytotoxicity [1]: 14.3% (inactive) | Potency [2]: inactive | Potency [3]: inactive | Potency [4]: inactive | Potency [5]: inactive | Potency [6]: inactive | outcome [7]: inactive | outcome [8]: inactive | Potency [9]: inactive | caspase-3 activation [10]: 1.7% (inactive) | outcome [11]: inactive | Potency [12]: inactive | Potency [13]: inactive | Potency [14]: inactive | Potency [15]: inactive | Potency [16]: inactive | Potency [19]: inactive | max response [17]: 10.1% (inactive) | Potency [18]: inactive

C(=NC1CCCCC1)=NC1CCCCC1
Potency [1]: 10 µM (active) | Potency [2]: 1 µM (active) | Potency [3]: inactive | Potency [4]: 1.26 µM (active) | Potency [5]: inactive | Potency [6]: inactive | outcome [7]: inactive | outcome [8]: inactive | Potency [9]: inactive | outcome [11]: inactive | Potency [12]: inactive | Potency [13]: inactive | Potency [19]: inactive | max response [17]: -9.68% (inactive) and -4.28% (inactive) | Potency [18]: inactive

O=C1C2(Cl)C3(Cl)C4(Cl)C(Cl)(Cl)C5(Cl)C3(Cl)C1(Cl)C5(Cl)C24Cl (centres undefined)
Potency [1]: 31.6 µM (active) and 39.8 µM (active) | activity change, negative = cytotoxicity [2]: -136% (active) and -122% (active) | Potency [3]: 31.6 µM (active) and 63.1 µM (active) | Potency [4]: 31.6 µM (active) and 50.1 µM (active) | Potency [5]: 31.6 µM (active) | viability change, negative = cytotoxic [5]: -93.4% (active) | Potency [6]: 31.6 µM (active) | activity change, negative = cytotoxicity [6]: -88.2% (active) | outcome [7]: inactive | outcome [8]: inactive | caspase-3 activation [10]: 112% (active) and 177% (active) | outcome [11]: inactive | Potency [12]: 31.6 µM (active) and 50.1 µM (active) | Potency [13]: 39.8 µM (active) | Potency [16]: 50.1 µM (active) | Potency [19]: inactive | max response [17]: 6.14% (inactive) and 11.6% (inactive) and 6.69% (inactive) | Potency [18]: 70.8 µM (active) and inactive

Source: PubChem BioAssay (NCATS)
